A selection: hits, their analogues and other compounds. The true share with any hit is near 12%.
G9a inh = G9a (human) methyltransferase inhibition | G9a H3K9 monomethylation, AlphaScreen, 2 h | Potency, µM (top dose mostly 102 µM), inactives show at the top dose activity, negative = inhibition, actives largely listed as inhibitors | Q96KQ7 | 350,000 compounds, 8.8% hits; note: potency is the fitted concentration of half-maximal effect; % is set by controls: 0 for no effect and ±100 for the full control effect; nearly all actives have a fitted effect of over 75% in size
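Compounds were preincubated with 20 nM G9a for 15 min, after which biotinylated H3K9 peptide (500 nM) and SAM (20 uM) started a 2 h room-temperature reaction. Monomethylated product was quantified by antibody-based AlphaScreen chemiluminescence.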
HP1b chromo inh = blocks HP1-beta chromodomain binding to methylated histone tails | AlphaScreen HP1-beta / biotin-H3K9me3 peptide binding | 390,000 compounds, 0.56% hits | Potency, µM (highest dose often 114 µM), without a hit: top-dose activity change, negative = inhibition, most hits filed as inhibitors | P83916; note: potency is the fitted concentration of half-maximal effect; nearly all actives have a fitted effect of over 70% in size
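Compound inhibition of the preformed complex between 50 nM HP1-beta and 50 nM biotinylated H3K9me3 peptide was read by AlphaScreen. Buffer was PBS pH 7.4 with 0.01% Tween-20. Incubations ran 30 min at room temperature, with 10 ug/mL donor/acceptor beads.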
JMJD2A Tudor = blocks the human JMJD2A Tudor domain; 390,000 compounds, 4.4% hits; AlphaScreen JMJD2A-Tudor / H3K4me3 peptide binding; Potency, µM (series often up to 114 µM), for the others: at the top dose activity change, negative = inhibition, actives largely listed as inhibitors; O75164; note: potency is the fitted concentration of half-maximal effect; % is set by controls: 0 for no effect and ±100 for the full control effect; nearly all actives have a fitted effect of over 50% in size
PI5P4K alpha inh = blocks human PI5P4K alpha kinase activity; 330,000 compounds, 1.2% hits; AID 652105; max response, %; P48426; PI5P4Kalpha enzyme, ADP-Glo luminescence, 60 min; hits give low values; active = max response of -50% or lower; inconclusive = between -30% and -50%; inactive = -30% or higher; note: value at the top dose of about 77 µM; % is set by controls: 0 for no effect and ±100 for the full control effect
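ADP-Glo luminescence end-point after a 60 min room-temperature kinase reaction. PI5P4Kalpha and substrate in HEPES pH 7.4 buffer with EGTA, 0.1% CHAPS and 5% DMSO; ATP at 5 microM final.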
BAZ2B block = BAZ2B (human) inhibition | Q9UIF8 | AlphaScreen BAZ2B-H3K14Ac peptide displacement | Potency, µM (highest dose often 114 µM), for inactives: at the top dose activity change, negative = inhibition, usual class: inhibitors | 360,000 compounds, 4.4% hits | AID 504333; note: potency is the fitted concentration of half-maximal effect; % is set by controls: 0 for no effect and ±100 for the full control effect; nearly all actives have a fitted effect of over 60% in size
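In this displacement format the biotinylated H3(5-23) peptide acetylated at Lys14 serves as ligand at 50 nM, with BAZ2B at 50 nM in PBS pH 7.4 containing 0.01% Tween-20. Donor and acceptor beads are 10 ug/mL final.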
PLK1 PBD block = PLK1 (human) polo-box domain binding inhibition; Plk1 PBD binding of FITC phosphopeptide, fluorescence polarization; Potency, µM, for inactives: max response, negative = inhibition, usual class: inhibitors; 360,000 compounds, 2.8% hits; AID 720504; note: potency is the fitted concentration of half-maximal effect; series mostly up to about 57 µM; % is set by controls: 0 for no effect and ±100 for the full control effect; nearly all actives have a fitted effect of over 65% in size
Numbers without * were called inactive; [ ] = dose if it differs, or a comment. Unless noted, calls come from the whole dose curve; as a rule, active = well fitted curve in the direction sought with a large enough effect; inconclusive = small, poorly fitted or top-dose-only effect, or another doubt; inactive = no such curve, though single readings can be large; an effect the other way counts as inactive or inconclusive.

CCOC(=O)c1sc(S(C)=O)c2c1CCc1conc1-2 (stereo not drawn) was read as G9a inh 31.6µM*, HP1b chromo inh 43.2%, JMJD2A Tudor -15.3%, PI5P4K alpha inh -14.2, BAZ2B block -3.1% and PLK1 PBD block -15.4%.
`O=C(CN1CCCC1)Nc1ccc(OC(F)(F)F)cc1` gave HP1b chromo inh inconclusive, JMJD2A Tudor 0.794µM*, PI5P4K alpha inh 2.7, BAZ2B block inconclusive and PLK1 PBD block 0.0%.
O=C(C1COc2ccccc2O1)N1CCc2ccccc21 (stereo not drawn) was read as G9a inh 50.1µM*, HP1b chromo inh inconclusive, JMJD2A Tudor 79.4µM*, BAZ2B block 44.7µM* and PLK1 PBD block inconclusive.
Cc1occc1-c1n[nH]c(=S)n1CC(C)C was read as G9a inh 4.47µM*, HP1b chromo inh -8.1%, JMJD2A Tudor 5.01µM*, BAZ2B block 7.7% and PLK1 PBD block -9.7%.
Screening O=C(NCC1CCCO1)c1ccc(NS(=O)(=O)c2cccs2)cc1 (stereo not drawn) returned G9a inh 35.5µM*, HP1b chromo inh 10.4%, JMJD2A Tudor inconclusive, PI5P4K alpha inh -26.6, BAZ2B block -34.0% and PLK1 PBD block -25.2%.
Screening O=C(c1cc(COc2c(F)cccc2F)on1)N1CC[C@@H]2CCCC[C@H]2C1 returned PI5P4K alpha inh 17.6 and PLK1 PBD block -6.5%.
Screening CCCc1nn2c(=O)cc(COC(=O)CNC(=O)COc3ccc(C)cc3)nc2s1 returned G9a inh 9.2%[59 µM], HP1b chromo inh 28.5%, JMJD2A Tudor -3.3% and BAZ2B block -7.5%.
`CCOc1ccc(N=C2NC(=O)S/C2=C\c2ccc(N(C)C)cc2)cc1` gave G9a inh 23.8%[2.33 µM], HP1b chromo inh inconclusive, JMJD2A Tudor inconclusive, BAZ2B block -3.2% and PLK1 PBD block -5.7%.
Screening COCCN1C(=O)c2oc3ccccc3c(=O)c2C1c1ccc(C(=O)OC)cc1 (stereo not drawn) returned G9a inh -2.2%[59 µM], HP1b chromo inh 63.9%, JMJD2A Tudor -7.7%, PI5P4K alpha inh -2.0, BAZ2B block -2.3% and PLK1 PBD block -22.1%.
O=C(COc1cccc2c1CCN(Cc1ccc(Br)cc1)C2=O)NCc1ccco1 was read as G9a inh inconclusive, HP1b chromo inh -31.5%, JMJD2A Tudor 50.1µM*, PI5P4K alpha inh -19.4, BAZ2B block inconclusive and PLK1 PBD block -17.2%.
`COc1cccc(CNC(=O)c2ccc(NS(=O)(=O)c3ccc4[nH]c(=O)[nH]c4c3)cc2)c1` gave G9a inh 20.2%[12.7 µM], HP1b chromo inh 24.8%, JMJD2A Tudor -15.2%, PI5P4K alpha inh -0.8, BAZ2B block -9.7% and PLK1 PBD block -1.4%.
`CCOC(=O)c1c(C)nc(C)c(C(=O)OCC)c1-c1ccc(O)c(OC)c1` gave G9a inh 8.91µM*, HP1b chromo inh inconclusive, JMJD2A Tudor -22.3%, PI5P4K alpha inh -21.7, BAZ2B block 7.7% and PLK1 PBD block 6.7µM*.
For CCc1ccc2oc(C(=O)Nc3c(C)n(C)n(-c4ccccc4)c3=O)cc(=O)c2c1 the results were G9a inh inconclusive, HP1b chromo inh 29.6%, JMJD2A Tudor -11.1% and BAZ2B block 0.1%.
`CC(C)CNS(=O)(=O)c1cc(C(=O)O)c(Cl)cc1Cl` gave G9a inh inconclusive, HP1b chromo inh 19.5%, JMJD2A Tudor 0.7%[11.4 µM], PI5P4K alpha inh 3.1, BAZ2B block -36.4% and PLK1 PBD block -2.1%.
For CCn1cc(/C=C/c2cc[n+](C)cc2)c2ccccc21 the results were G9a inh -24.7%[2.33 µM], HP1b chromo inh 41.9%, JMJD2A Tudor -3.7%, PI5P4K alpha inh -2.8, BAZ2B block inconclusive and PLK1 PBD block 33.9%.
Screening CCN(CC)c1ccc(/C=C(\C#N)c2ccccn2)cc1 returned G9a inh 21.0%[59 µM], HP1b chromo inh 22.9%, JMJD2A Tudor 13.5%, PI5P4K alpha inh -5.9, BAZ2B block -5.9% and PLK1 PBD block -6.7%.
For O=c1oc2c(-c3ccc([N+](=O)[O-])cc3)cc(O)cc2s1 the results were G9a inh 56.2µM*, HP1b chromo inh inconclusive, JMJD2A Tudor -31.7%, PI5P4K alpha inh -58.7*, BAZ2B block -25.8% and PLK1 PBD block -15.9%.
For CC1CCc2c(sc3ncnc(NCCN4CCOCC4)c23)C1 (stereo not drawn) the results were G9a inh -1.5%[12.7 µM], HP1b chromo inh 30.5%, JMJD2A Tudor -19.1%, PI5P4K alpha inh -0.3, BAZ2B block -1.6% and PLK1 PBD block -7.2%.
For O=C(N/N=C/C=C\c1ccccc1[N+](=O)[O-])c1cccs1 the results were G9a inh 16.6%[59 µM], HP1b chromo inh 44.1%, JMJD2A Tudor -24.1%, PI5P4K alpha inh 0.9, BAZ2B block -5.9% and PLK1 PBD block -3.0%.
Cc1ccc(Nc2nc(C(N)=O)c(NC(=O)c3ccccc3Br)s2)cc1 was read as G9a inh -23.1%[59 µM], HP1b chromo inh 3.6%[57 µM], JMJD2A Tudor -10.1% and BAZ2B block 9.0%.
`Fc1cccc(NC(=S)N2CCn3cccc3C2c2cccnc2)c1` (stereo not drawn) gave G9a inh 50.1µM*, HP1b chromo inh -5.1%, JMJD2A Tudor -32.2%, PI5P4K alpha inh 0.4, BAZ2B block inconclusive and PLK1 PBD block -8.4%.
COc1ccc(NC(=O)c2ccc(Br)o2)cc1 was read as G9a inh 31.6µM*, HP1b chromo inh 25.8%, JMJD2A Tudor -10.6%, PI5P4K alpha inh 0.6, BAZ2B block inconclusive and PLK1 PBD block 1.6%.
`O=C1N[C@@H](Cc2ccccc2)C(=O)N1CCN1CCOCC1` gave G9a inh inconclusive, HP1b chromo inh 1.2%, JMJD2A Tudor -24.6%, BAZ2B block 6.2% and PLK1 PBD block -9.6%.
For COc1ccc(N=C2S/C(=C\c3ccc(Cl)c([N+](=O)[O-])c3)C(=O)N2CCN(C)C)cc1 the results were G9a inh inconclusive, HP1b chromo inh 15.8µM*, JMJD2A Tudor 35.5µM*, PI5P4K alpha inh -16.3, BAZ2B block 15.8µM* and PLK1 PBD block -13.1%.
`COc1ccc(CCC(=O)NC2CCCc3ccccc32)cc1OC` (stereo not drawn) gave G9a inh -19.5%, HP1b chromo inh 34.3%, JMJD2A Tudor 13.0%, PI5P4K alpha inh -5.9, BAZ2B block 3.2% and PLK1 PBD block 5.8%.
`CN(CCCNC(=O)C1CCC(=O)N1Cc1ccc(F)cc1)c1ccccc1` (stereo not drawn) gave G9a inh 79.4µM*, HP1b chromo inh 13.6%, JMJD2A Tudor -24.1%, PI5P4K alpha inh 0.9, BAZ2B block -4.7% and PLK1 PBD block 0.0%.
For Cc1cccc(NCc2nc3ccccc3n2CCOc2ccccc2C)c1 the results were G9a inh -21.3%[59 µM], HP1b chromo inh 15.0%, JMJD2A Tudor inconclusive and BAZ2B block inconclusive.
`CN(C)S(=O)(=O)c1cccc(C(=O)NC(=S)N(CCC#N)Cc2cccnc2)c1` gave G9a inh 84.1%[59 µM], HP1b chromo inh 25.1%, JMJD2A Tudor -21.1%, PI5P4K alpha inh 1.4, BAZ2B block 9.6% and PLK1 PBD block -12.6%.
`Cc1nn(-c2ccccc2)c(OC(=O)C(C)(C)C)c1Sc1ccccc1` gave G9a inh 3.98µM*, HP1b chromo inh 81.2%, JMJD2A Tudor inconclusive and BAZ2B block -0.4%.

From PubChem BioAssay
